Only some compounds are listed: those with a hit (about 2.2% of all), similar ones and a draw of the others.
Myeloid diff 2 – compounds promoting myeloid differentiation; ER-HoxA9 myeloid progenitors, lysozyme-GFP differentiation, flow cytometry; calls only at 10 µM; hit rate 1% among 360,000; AID 624256;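 active = normalized GFP-positive differentiation at or above the plate's own cutoff, the solvent-only control mean plus 3 SD; inconclusive = no clear call, values can overlap the other calls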;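 note: cells exposed to compound for four days before flow analysis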
CRFBP-R2 agonist – CRF-BP/CRF-R2 complex agonism | HEK293 CRF-R2/CRF-BP, calcium dye fluorescence (FLIPR); percent of saturating CRF peptide response | activation, % at 13.2 µM | hit rate 0.46% among 350,000 | AID 588473;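 active = activation of at least 50%, plus an integration ratio under a set limit after plate pattern correction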
cardiac RTF act – cardiac RTF calcium sensitization. IANBD-labeled TnC RTF fluorescence at EC20 calcium; 0% EC20 calcium, 100% full calcium. activation, % at 7.2 µM. hit rate 0.24% among 340,000. AID 493008;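 active = activation above the mean over all tested compounds plus 3 SD, cut at about 30% in these data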;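 note: rise in fluorescence read as greater calcium sensitivity of cardiac thin filaments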
RTF Ca sens inh – cardiac RTF calcium desensitization. P19429+P45379. IANBD-labeled cardiac RTF, Ca2+ fluorescence. inhibition, % at 7.15 µM. hit rate 0.12% among 340,000. AID 493244;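 active = inhibition above the mean inhibition of all tested compounds plus 3 SD, cut at about 17% in these data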;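 note: assay run at fixed EC70 calcium of 1.6 mM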
CRFR2-BP antag – blocks CRF-induced signaling of the CRF-BP/CRF-R2 complex | HEK293 CRF-R2/CRF-BP, CRF-induced calcium fluorescence | inhibition, % at 11.8 µM | hit rate 0.59% among 350,000;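 active = inhibition of the ligand-induced calcium signal above about 50% at the single tested concentration, limit read from the data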
Each line names hits and unclear results; the compound was inactive in the other large screens.

O=c1[nH]c(SCc2n[nH]c(=S)n2-c2ccccc2)nc2ccccc12	none
CC(C)(C)c1ccc(C(=O)NCC(=O)N2CCCCCC2)cc1	none
O=C(CCC1CCCCC1)Nc1ccccc1O	none
O=C(O)c1ccc(CSc2nc3ccccc3[nH]2)cc1	none
CC1(O)CC(c2ccc(Cl)cc2)=NN1C(=O)c1ccc([N+](=O)[O-])cc1 (stereo not drawn)	CRFBP-R2 agonist 74, CRFR2-BP antag 100
Cc1cccc(NC(=O)NNS(=O)(=O)c2ccc(F)cc2)c1	none
Cc1ccc(-n2nnnc2SCC(=O)Nc2cccnc2Cl)cc1	CRFR2-BP antag 53
Cc1ccc(-c2ccc(/C=N/NC(N)=S)o2)cc1	none
COc1ccc(OC)c(NC(=O)c2cccc3c2C(=O)N(C2CCCCC2)C3)c1	none
O=C(COc1ccc([N+](=O)[O-])cc1)Nc1ccc2c(c1)CCC2	none
Cc1noc(/C=C/N(C)C)c1S(=O)(=O)N1CCC(C(=O)Nc2ccc(Cl)cc2)CC1	CRFR2-BP antag 90.3
CCOc1ccc(C(=O)Nc2c3c(nn2-c2ccc(C)cc2)CS(=O)C3)cc1OCC (stereo not drawn)	none
Cc1ccc(-c2nnc(N3CCN(C(=O)COc4cccc(C)c4)CC3)c3ccccc23)cc1	Myeloid diff 2 active
Cc1cc(/C=C2\SC(=S)NC2=O)c(C)n1C	Myeloid diff 2 active
CCOc1ccc(NS(=O)(=O)c2cccs2)cc1S(=O)(=O)N1CCCC1	none (no result: cardiac RTF act, RTF Ca sens inh)
COc1cc(/C=C(\C#N)C(=O)NCCc2ccccc2)cc(OC)c1O	CRFBP-R2 agonist 67
Brc1cccc(C2CC(c3ccccc3)n3nnnc3N2)c1 (stereo not drawn)	CRFR2-BP antag 55
CSc1cccc(NC(=O)CC2Oc3ccccc3NC2=O)c1 (stereo not drawn)	none
CCc1nnc(NC(=O)CSCc2cc(=O)n3ccsc3n2)s1	none
O=C(NCCCN1CCOCC1)c1ccccc1N1C(=O)[C@@H]2Cc3c([nH]c4ccccc34)C(c3cccc(Cl)c3)N2C1=O (stereo partly drawn)	none
O=C(NCC(=O)N(Cc1ccco1)C(C(=O)NC1CCCCC1)c1cccnc1)c1cccs1 (stereo not drawn)	Myeloid diff 2 active
Cc1ccccc1NC(=O)c1ccco1	none
CC(=O)Nc1ccccc1C(=O)C(=O)Nc1ccc(C(=O)NCC2CCCO2)cc1 (stereo not drawn)	Myeloid diff 2 active
O=C(Cc1c(O)c2ccccc2[nH]c1=O)OC1CCCCC1	CRFR2-BP antag 67
CCOC(=O)c1c(C)n(OCc2ccccc2)c2ccc3nonc3c12	CRFR2-BP antag 53
Cc1ccccc1CNC(=O)Nc1cccs1	CRFR2-BP antag 53
CCOc1ccc(NC(=O)/C(C#N)=C\c2ccc(N3CCCC3)c(C)c2)cc1	CRFBP-R2 agonist 99, cardiac RTF act 72
CCCN1CC=C2C(C#N)=C(N)C(C#N)(C#N)C(c3cccc(OC)c3OC)C2C1 (stereo not drawn)	cardiac RTF act 53
O=C(CCn1nnc2ccccc21)N1CCN(c2ccccc2)CC1	CRFR2-BP antag 94.7
COc1cc(Cl)cc(CN2CCC(CCC(=O)NC3CC3)CC2)c1OC	none
CC(C)(C)C(=O)NC(=S)NCCc1ccccc1	CRFR2-BP antag 51
CC(C)Oc1cccc(C(=O)NC(=S)Nc2ccc3c4c(cccc24)CC3)c1	Myeloid diff 2 active
COc1ccc([C@H]2CC(=O)C=C(c3ccnc4ccc(Cl)cc34)C2)cc1	none
O=C1COc2ccc(S(=O)(=O)CCC(=O)N3CCN(c4cccc(C(F)(F)F)c4)CC3)cc2N1	none
CCCCC1(C)OC(=O)C(=Cc2ccc(-c3ccc(Cl)c(C(=O)O)c3)o2)C(=O)O1 (stereo not drawn)	CRFR2-BP antag 61
Cc1nnc(N2CCOCC2)c2nn(-c3cccc(Cl)c3)c(C)c12	cardiac RTF act 33
CCOC(=O)c1c(C)[nH]c(C(=O)COC(=O)/C=C/c2ccc(OC(F)F)cc2)c1C	none
CCc1ccc[n+](-c2[nH]c(=O)sc2/C=N/NC([S-])=Nc2ccccc2)c1	CRFBP-R2 agonist 85, cardiac RTF act 85
Cc1ccc(S(=O)(=O)N(C)C[C@@H]2Oc3ncc(C#CCC(C)C)cc3C(=O)N([C@H](C)CO)C[C@H]2C)cc1	none (no result: cardiac RTF act, RTF Ca sens inh)
Cc1ccc(S(=O)(=O)NC2=C(N3CCN(c4ccccc4F)CC3)C(=O)c3ccccc3C2=O)cc1	none
O=c1[nH]c(C(Cl)Cl)nc2sc3c(c12)CCN(Cc1ccccc1)C3	CRFBP-R2 agonist 56
CS(=O)(=O)Oc1ccc(Br)c2cccnc12	CRFR2-BP antag 62.3
O=C(Cn1[nH]c(=O)c2ccccc2c1=O)N1CCN(S(=O)(=O)c2ccc(Cl)cc2)CC1	none
O=C(Nc1cc(C(F)(F)F)ccc1Cl)c1cccnc1	CRFBP-R2 agonist 106
CCCCn1c(=O)[nH]c2nc3cc(N)ccc3nc2c1=O	CRFBP-R2 agonist 232.3, cardiac RTF act 767.4
CNc1ccccc1C(C)(C)c1cc(-c2cccc(OC)c2)no1	Myeloid diff 2 active (no result: cardiac RTF act, RTF Ca sens inh)
Cc1cccc(-[n+]2c(C)cc(C)c3c(=O)[nH]c(=O)[nH]c32)c1	none
O=C(Nc1ccc(N2CCN(C(=O)c3cccs3)CC2)cc1)c1ccccc1Cl	none
COc1ccc(NC(=O)CCCC2CCCCC2)cc1S(=O)(=O)N1CCCCC1	CRFR2-BP antag 64
CCOc1ccc(NC(=O)[C@@H](NC(=O)c2ccccc2)[C@@H](C)CC)cc1	CRFR2-BP antag 63
CC(C)C(=O)NNC(=O)c1ccccn1	none
Cn1cccc1/C=C1\SC(=Nc2ccccc2)NC1=O	Myeloid diff 2 inconclusive
Cc1ccc(S(=O)(=O)NC2=C(N3CCN(Cc4ccccc4)CC3)C(=O)c3ccccc3C2=O)cc1	Myeloid diff 2 active
Cc1cc(C)n2nc(SCc3ccc(F)cc3Cl)nc2n1	none
COc1ccc2c(C)cc(SCn3nnc4ccccc4c3=O)nc2c1	CRFR2-BP antag 53
Cc1nc(/N=C\c2ccc(N(C)C)cc2)sc1C	Myeloid diff 2 active
CCOC(=O)c1sc2nc(C)n(CC(=O)NCC3CCCO3)c(=O)c2c1C (stereo not drawn)	CRFR2-BP antag 58.0
CCOc1ccc(NC(=O)C2C3C=CC4(O3)C2C(=O)N(Cc2cccnc2)C4C(=O)NC2CCCCC2)cc1 (stereo not drawn)	none
COC(=O)c1c(NC(=O)c2ccccc2)sc2c1CC(C)(C)NC2(C)C	none
CCN(CC)c1ccc(/C=C2\C(=N)N3N=C(CC(=O)N4CCOCC4)SC3=NC2=O)cc1	Myeloid diff 2 active, CRFBP-R2 agonist 109, cardiac RTF act 38

Source: PubChem BioAssay
